Measurements taken from PubChem BioAssay (EPA / NIEHS).
Records with an inconclusive call do not appear. Active and inactive are the calls of the source. Rule for the calls: active = hit-call score of the fitted dose curve at least 0.9, where 1 is the maximum; inconclusive = response in the unintended direction; inactive = score below 0.9.

biological target: human Thyroid hormone Receptor beta (TRb), THRB (gene 7068) (UniProt P10828); experiment: ATG_hTRb_XSP2: Attagene TRANS-FACTORIAL Multi-Species (XSP2) HepG2 Assay for human Thyroid hormone Receptor beta (TRb) (AID 2283840);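 note: actives raise reporter mRNA so potency reflects agonist-like gain of signal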
Method: ATG_XSP2_multi-species_TRANS is a cell-based, multiplexed assay created by modifying the existing Attagene TRANS-FACTORIAL system to include a panel of nuclear receptors from some or all the following species: human (Homo sapiens), mouse (Mus musculus), frog (Xenopus laevis), zebrafish (Danio rerio), chicken (Gallus gallus), and turtle (Chrysemys picta). The ECOTOX-FACTORIAL format uses HepG2, a human liver cell line, with measurements taken at 24 hours after chemical dosing in a 24-well plate. Xsp2 included 3 nM 6-alpha-fluorotestosterone and 1.5 nM norgestrel to stimulate the androgen receptor.ATG_hTRb_XSP2 is one of 29 assay components measured or calculated from the ATG_XSP2_multi-species_TRANS assay. It is designed to make measurements of mRNA induction, a form of inducible reporter, as detected with fluorescence intensity signals by Reverse transcription polymerase chain reaction (RT-PCR) and Capillary electrophoresis technology.The assay endpoint ATG_hTRb_XSP2 was analyzed in the positive analysis fitting direction relative to DMSO as the negative control and baseline of activity. Using a type of inducible reporter, measures of mRNA for gain-of-signal activity can be used to understand the reporter gene at the transcription factor-level as they relate to the gene TR. Furthermore, this assay endpoint can be referred to as a primary readout, because this assay has produced multiple assay endpoints where this one serves a reporter gene function. To generalize the intended target to other relatable targets, this assay endpoint is annotated to the nuclear receptor intended target family, where the subfamily is non-steroidal.
Human liver HepG2 cells are transiently transfected with multiple reporter transcription units (MRTUs) in 6-well plates using FuGene 6 reagent (Roche; 3 ml FuGene/1 mg DNA). The MRTU constructs are regulated by a cis-regulating element (promoter). […] A major difference between the CIS and TRANS system is that in CIS activities of endogenous TFs are measured, whereas the TRANS assay evaluates changes in activities of exogenous, chimeric NR-Gal4 proteins. […] At the end of 24 hour incubation, total RNA was isolated using TriZol reagent (Invitrogen). The isolated RNA is then reverse-transcribed using oligo(dT) primer and Mo-MLV reverse transcriptase (Invitrogen) with DNAse I (Ambion) treatment for 30 min. The one-tenth of the produced cDNA was amplified by PCR using Taq DNA polymerase (Invitrogen) and two reporter sequence-specific primers. The PCR products were fluorescently labeled by primer extension with 6-arboxyfluorescein (6-FAM) 5'-labeled reporter sequence-specific primer (2 min at 95 C, 20 s at 68 C and 10 min at 72 C) and these products were digested with 5U of HpaI (New England Biolabs) for 2h at 37 C. The fragments were purified using Qiaquick PCR columns (Qiagen), analyzed on an ABI 3130xL genetic analyzer (Applied Biosystems) with peak positions identified by using a set of X-rhodamine (ROX)-labeled MapMarker1000 molecular weight standards (BioVentures). The raw capillary electrophoresis data was processed using Attagraph software (Attagene).

Sequence of human Thyroid hormone Receptor beta (TRb), THRB (gene 7068) (P10828 whole entry, looked up): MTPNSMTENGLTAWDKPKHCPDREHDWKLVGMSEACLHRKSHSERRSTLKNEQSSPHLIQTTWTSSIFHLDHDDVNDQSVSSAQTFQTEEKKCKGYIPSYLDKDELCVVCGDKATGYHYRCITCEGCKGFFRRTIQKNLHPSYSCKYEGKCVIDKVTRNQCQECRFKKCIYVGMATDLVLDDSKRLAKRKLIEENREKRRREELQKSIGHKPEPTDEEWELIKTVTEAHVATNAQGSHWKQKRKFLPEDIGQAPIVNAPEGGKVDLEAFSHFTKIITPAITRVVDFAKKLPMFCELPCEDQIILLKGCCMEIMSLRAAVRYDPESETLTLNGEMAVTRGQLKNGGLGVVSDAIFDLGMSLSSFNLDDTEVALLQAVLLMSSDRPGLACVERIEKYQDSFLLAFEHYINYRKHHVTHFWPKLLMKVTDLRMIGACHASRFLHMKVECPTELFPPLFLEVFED

SMILES | outcome | AC50
COP(=S)(OC)Oc1ccc([N+](=O)[O-])cc1 | inactive | –
Oc1cc(Cl)ccc1Oc1ccc(Cl)cc1Cl | – | 4.77 µM (active)
O=C(O)C(F)(F)C(F)(F)C(F)(F)C(F)(F)C(F)(F)C(F)(F)C(F)(F)F | inactive | –
Oc1ccc(Cl)cc1Cc1ccccc1 | inactive | –
O=S1OCC2C(CO1)C1(Cl)C(Cl)=C(Cl)C2(Cl)C1(Cl)Cl (stereo not given) | inactive | –
CC(C)(C)C(O)/C(=C\c1ccc(Cl)cc1Cl)n1cncn1 (stereo not given) | inactive | –
COP(=S)(OC)Oc1ccc(SC)c(C)c1 | inactive | –
CCCN(CCOc1c(Cl)cc(Cl)cc1Cl)C(=O)n1ccnc1 | inactive | –
CCOCN(C(=O)CCl)c1c(C)cccc1CC | inactive | –
CC1(C)C(C=C(Cl)Cl)C1C(=O)OC(C#N)c1ccc(F)c(Oc2ccccc2)c1 (stereo not given) | inactive | –
